# Source: PMC4336329 (PLoS ONE, 2015)
# The whole screen tested about 310,000 compounds, of which about 14,000 (4.5%) showed an effect of 50% or more. Effects have a minus sign here. The full list was thinned out, with strong results kept by preference.
# Molecular target: human ether-à-go-go-related gene (hERG) potassium channel (human, UniProt Q12809)
# Test: primary screen, population patch clamp on CHO cells stably expressing hERG; higher = less effect of the substance
# 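Also: peak tail current of the secondary pulse compared with the same well before compound.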
# human ether-à-go-go-related gene (hERG) potassium channel, sequence (Q12809 whole entry, looked up): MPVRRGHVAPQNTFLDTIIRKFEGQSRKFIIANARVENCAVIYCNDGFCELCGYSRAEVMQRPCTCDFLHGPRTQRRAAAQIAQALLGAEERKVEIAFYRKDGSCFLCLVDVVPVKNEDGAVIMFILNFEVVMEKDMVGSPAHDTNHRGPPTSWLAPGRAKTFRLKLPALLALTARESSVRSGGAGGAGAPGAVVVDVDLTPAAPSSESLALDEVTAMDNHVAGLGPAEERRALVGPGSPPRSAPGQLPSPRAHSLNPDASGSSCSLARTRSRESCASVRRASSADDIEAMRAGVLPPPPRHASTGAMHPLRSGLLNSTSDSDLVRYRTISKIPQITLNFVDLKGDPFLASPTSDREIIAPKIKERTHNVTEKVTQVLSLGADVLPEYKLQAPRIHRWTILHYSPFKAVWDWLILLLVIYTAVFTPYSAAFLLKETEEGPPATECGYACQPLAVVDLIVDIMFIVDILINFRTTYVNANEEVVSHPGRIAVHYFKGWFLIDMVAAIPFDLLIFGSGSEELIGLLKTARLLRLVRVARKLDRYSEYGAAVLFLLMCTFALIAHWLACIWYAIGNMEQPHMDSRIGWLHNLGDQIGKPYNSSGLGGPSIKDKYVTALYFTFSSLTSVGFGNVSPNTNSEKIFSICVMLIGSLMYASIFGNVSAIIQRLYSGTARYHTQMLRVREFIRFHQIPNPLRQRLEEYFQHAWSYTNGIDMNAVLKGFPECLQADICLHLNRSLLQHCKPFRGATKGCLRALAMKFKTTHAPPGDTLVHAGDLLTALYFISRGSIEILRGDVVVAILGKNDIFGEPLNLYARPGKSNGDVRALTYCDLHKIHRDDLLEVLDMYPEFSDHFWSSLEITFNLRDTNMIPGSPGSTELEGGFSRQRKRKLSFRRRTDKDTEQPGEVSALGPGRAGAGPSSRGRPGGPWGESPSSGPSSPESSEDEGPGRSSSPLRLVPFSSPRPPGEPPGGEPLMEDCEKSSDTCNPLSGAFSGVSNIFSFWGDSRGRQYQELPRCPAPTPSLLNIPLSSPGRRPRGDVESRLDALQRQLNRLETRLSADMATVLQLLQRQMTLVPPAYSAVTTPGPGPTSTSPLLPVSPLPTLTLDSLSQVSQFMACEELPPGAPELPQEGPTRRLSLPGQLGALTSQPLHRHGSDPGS
row,Structure (SMILES),"hERG current change (%, negative = inhibition) at 10uM [%]"
1,O=C(Nc1ccc(F)cc1)NC1CCN(Cc2ccccc2)CC1,-36.7
2,CCOC(=O)N1CCC(NS(=O)(=O)c2ccc3c(c2)CCN3C(C)=O)CC1,-0.517
3,CCCCN(CC)C(=O)Cc1c(C(=O)O)[nH]c2ccc(Cl)cc12,12.4
4,O=C(c1ccc(Cl)s1)N1CCCC(N2CCN(c3ccc(F)cc3)CC2)C1 (stereo not shown),-70.1
5,Cc1cc(C)c(C#N)c(SCc2nnc(-c3ccccc3)o2)n1,-0.532
6,COc1ccc2c(c1)[nH]c1c(=O)n(CCN3CCCC3)cnc12,-46.3
7,O=C(Cn1cnc2c(oc3ccccc32)c1=O)c1ccccc1,2.38
8,CC1CC(C)CN(S(=O)(=O)c2ccc3c(c2)oc(=O)n3CC(=O)N(C)Cc2ccccc2)C1 (stereo not shown),7.04
9,Fc1cccc(CNc2ncnc3ccc(-c4ccc5c(c4)OCO5)cc23)c1,-31
10,CCCCOc1cc(C(=O)NCCN(CC)CC)c2ccccc2n1,-65.9
11,COC(=O)C1=C(c2ccc(F)cc2F)C[C@@H]2CC[C@H]1N2C(=O)NC1Cc2ccccc2C1,-16.9
12,CCCN(CCC)S(=O)(=O)c1ccc(NC(=O)C2CCCO2)cc1 (stereo not shown),-64.4
13,O=P(O)(O)O.c1ccc(CN(CC2=NCCN2)c2ccccc2)cc1,-17.3
14,COc1ccc(C2C(C#N)=C(SC)NC3=C2C(=O)CC(C)(C)C3)cc1 (stereo not shown),-15.4
15,Cc1cc(NC(=O)CCC(=O)N(CCc2ccccc2)C(C(=O)NC2CCCC2)c2ccco2)no1 (stereo not shown),-66.1
16,C=CCNc1sc(C(=O)C(C)(C)C)c(N)c1C#N,5.11
17,Cc1cnc(C(=O)OCC(=O)N(C)CC(=O)Nc2ccccc2Cl)cn1,-2.14
18,Cc1ccc(NC(=O)Nc2c(C)n(C)n(-c3ccccc3)c2=O)cc1C,13.1
19,CCNc1nc(NCC)nc(N/N=C(\C)c2ccc(OC)cc2)n1,-14.1
20,Cc1ccc(NC(=S)N2CCN(S(=O)(=O)c3c(F)cccc3F)CC2)cc1C,-17.6
21,O=S1OC(c2ccccc2)c2cc(Cl)ccc21 (stereo not shown),11
22,Cc1sc2ncnc(N3CCN(S(=O)(=O)c4ccc(Br)cc4)CC3)c2c1C,-47.5
23,Cc1ccc(S(=O)(=O)N2CCCc3ccccc32)cc1C,0.165
24,CCOC(=O)c1[nH]c(C)c(C(=O)Nc2ccccc2F)c1C,-11.2
25,O=C(Cc1ccccc1)N1CCC(c2nc3ccccc3[nH]2)CC1,-18.9

row,Structure (SMILES),"hERG current change (%, negative = inhibition) at 10uM [%]"
1,COc1ccccc1NC(=O)COc1ccccc1,10.9
2,CCN1CCN(C(=O)/C(=C/c2ccco2)NC(=O)c2ccccc2)CC1,-70.4
3,CSc1ccccc1C(=O)Nc1cc2c(cc1C(=O)O)OCCCO2,18.2
4,O=c1[nH]c2ccccc2n1C1CCN(CCCC(c2ccc(F)cc2)c2ccc(F)cc2)CC1,-77.6
5,c1ccc(OCCn2cnc3ccccc32)cc1,-9.08
6,Cc1ccc(S(=O)(=O)NC(C)(C)CN2CCNCC2)cc1,-9.34
7,O=[N+]([O-])c1ccc(N2CCN(C(=S)NC3CCCCC3)CC2)cc1,-53
8,CCOC(=O)c1cnc2ccc(OC)cc2c1NCCc1ccc(OC)c(OC)c1,-76.6
9,Clc1ccc(Nc2nc(NCCN3CCOCC3)nc(N3CCOCC3)n2)cc1,-56
10,O=C(c1ccccc1)c1ccc(-n2ccnc2)c([N+](=O)[O-])c1,-25.8
11,CS(=O)(=O)N1CCN(C(=O)c2cc(-c3ccccc3)nc3ccccc23)CC1,-30.8
12,CC(C)N(C(=O)COC(=O)c1ccc(O)cc1)C(C)C,-1.54
13,CCOC(=O)c1cc(NC(=O)N(CC)CC)c(C)nc1C,5.59
14,O=C(Nn1cc(C(=O)N2CCN(c3ccccc3F)CC2)c2ccccc2c1=O)c1cnccn1,2.84
15,CCCCCNCc1ccc(Br)cc1.Cl,-33.3
16,CCN1/C(=C/c2ccc3cc(C)ccc3[n+]2CC)Sc2ccc3sccc3c21.[I-],-44.5
17,COc1ccc(-c2csc3[nH]c(=S)n(-c4ccccc4)c(=O)c23)cc1OC,23.8
18,Cc1ncc(CN2CCCC(C(=O)Nc3ccc(-c4cccc(F)c4)cc3)C2)cn1 (stereo not shown),-73.2
19,COc1ccc(OC)c2[nH]c(=O)c(CCNC(=O)c3ccc4c(c3)OCO4)cc12,-10.2
20,OC1(c2cccc(C(F)(F)F)c2)CCN(Cc2nc(-c3cnccn3)no2)CC1,-0.399
21,O=C(c1ccc(COc2ccc(F)cc2)o1)n1cccn1,4.97
22,Cc1cccc(NC(=O)c2ccc(CN3CCN(Cc4ccccc4)CC3)cc2)c1,-80.3
23,COc1cc(C(=O)NCC(c2ccco2)N2CCCC2)ccc1OCc1c(C)noc1C (stereo not shown),-21.1
24,COC(=O)c1nn(-c2ccc(-c3ccccc3)cc2)cc1O,-3.85
25,CCN(CC)CCSc1nc(O)c(-c2ccccc2)c(=O)n1-c1ccccc1.Cl,12.1

row,Structure (SMILES),"hERG current change (%, negative = inhibition) at 10uM [%]"
1,CC(C)Cc1nnc(NC(=O)C2CCN(C(=O)c3ccc(Cl)cc3)CC2)s1,-29.2
2,O=C(CSCC(=O)NCc1ccco1)NCc1ccco1,-66
3,COc1cc(/C=N\NC(=O)c2ccc(Cn3nc([N+](=O)[O-])c(Cl)c3C)o2)ccc1O,-70.4
4,O=C(O)C1CCCN(S(=O)(=O)c2ccc(-c3ccc(=O)[nH]n3)s2)C1 (stereo not shown),16.5
5,COc1cccc(-c2nn(-c3ccccc3)cc2CN(C)Cc2c(C)nc3ccccn23)c1,-59.9
6,CN1CC(C(=O)c2ccccc2)C(c2ccccc2)C1 (stereo not shown),-5.47
7,COC(=O)c1ccc(Nc2cc(C)nc3nc(C)nn23)cc1,-37.8
8,Cc1ccc(C)c(NC(=O)CCN2CC(C)OC(C)C2)c1 (stereo not shown),1.59
9,O=C(NCC(O)c1ccccc1)c1ccc(Cl)c(S(=O)(=O)N2CCCCC2)c1 (stereo not shown),8.95
10,O=C(NCc1ccc(F)cc1)c1ccccc1OCc1ccccc1,-8.06
11,CCCCC1=NN(C(=O)c2ccncc2)C(O)(C(F)(F)F)C1 (stereo not shown),23.1
12,O=C1CC(N2CCN(c3nc4ccccc4s3)CC2)C(=O)N1Cc1cccs1 (stereo not shown),-62.3
13,CCNc1oc(-c2cccc3ccccc23)nc1C#N,15.7
14,COc1ccc(-c2noc(CCC(=O)NCCCN3CCC(Cc4ccccc4)CC3)n2)cc1,-80.7
15,Cc1csc(NC(=O)c2cccs2)n1,-1.76
16,COc1cccc(CNC(=O)C2CCN(S(=O)(=O)c3ccccc3)CC2)c1,-36
17,Cc1cc(C(=O)Nc2ccccc2N2CCOCC2)c(C)o1,-18.1
18,CCC(C)c1ccc(NC(=O)COc2c(F)c(F)c(C(F)(F)F)c(F)c2F)cc1 (stereo not shown),-57.4
19,CCN1CCCC1CNC(=O)c1ccccc1Cl (stereo not shown),-10.6
20,CN1C(=O)C2(C(C#N)=C(N)N(c3ccc(Cl)cc3)C3=C2C(=O)CC(C)(C)C3)c2ccccc21 (stereo not shown),-6.79
21,O=C(CN1CCOCC1)Nc1c(Cl)cc(Cl)cc1Cl,-2.17
22,CCN(CC)S(=O)(=O)c1ccc(C)c(NC(=O)CNCc2ccccc2OC)c1.O=C(O)C(=O)O,-37.7
23,c1ccc(CSc2nnc3ccc(-c4cccs4)nn23)nc1,3.64
24,CCCCCCCCCCOC(=O)Cn1c(COc2ccccc2C)[n+](C)c2ccccc21.[Cl-],-72.5
25,CC(=O)c1ccn(S(=O)(=O)c2ccc(Cl)cc2)c1,6.57

row,Structure (SMILES),"hERG current change (%, negative = inhibition) at 10uM [%]"
1,COc1ccc(/C=C2/CCc3ccccc3C2=O)cc1OC,-19.8
2,O=c1cc(Nc2cccc(Br)c2)[nH]c(=O)[nH]1,-11.5
3,C#CCOCCOCCOCCNc1nc(N2CCOCC2)nc(N2CCN(C(=O)[C@H]([C@@H](C)CC)n3cc(CCC[NH+]=C(N)N)nn3)CC2)n1.[Cl-],-0.117
4,Cc1ccc(S(=O)(=O)N2CCOCC2)cc1C(=O)OCC(=O)c1ccc(Br)cc1,14.7
5,N#CC(CCN1CCOCC1)(c1ccccc1)c1ccccc1,-20.8
6,CCOc1ccc(NC(=O)CSc2cn[nH]n2)cc1,3.89
7,CC1Cc2ccccc2N1S(=O)(=O)c1cccc(C(=O)NCc2ccccn2)c1 (stereo not shown),-67.6
8,O=C(NC(=S)Nc1cccc(-c2ccc(CO)o2)c1)c1cccs1,23.7
9,CCOc1ccc(Nc2cc(C)nc3ccc(C)cc23)cc1,-69.6
10,CCOC(=O)c1cn(Cc2ccc(C)cc2)c2cc(F)ccc2c1=O,-10.9
11,CS(=O)(=O)c1ccc(N2CCN(c3ccccn3)CC2)c([N+](=O)[O-])c1,-55
12,COc1ccccc1C1CC(c2ccccc2)=NN1S(=O)(=O)c1ccccc1 (stereo not shown),12
13,Cc1cc(/C=C(/C#N)C(=O)O)c(C)n1-c1cccc2ccccc12,20.1
14,Cc1nnc(N/N=C/c2ccc(-c3ccccc3F)o2)n1N.Cl,-40.3
15,CC1(C(=O)N2CCC(CO)(Cc3cccc(C(F)(F)F)c3)CC2)CC1,4.02
16,O=C(COC(=O)COc1ccccc1[N+](=O)[O-])Nc1cccc(Br)c1,9.05
17,C[C@]12CC[C@@H](O)C[C@@H]1CC[C@@H]1[C@@H]2CC[C@]2(C)C(=O)CC[C@@H]12,5.99
18,CCN1CCN(c2ccc([N+](=O)[O-])cc2S(=O)(=O)N2CCOCC2)CC1,-43.9
19,Fc1ccc(NC(=S)NCCc2ccccn2)cc1,7.88
20,CCN(CC)C(=O)Oc1ccc(Br)cc1C(=O)Nc1ccc(F)c(Cl)c1,2.76
21,O=C(Cn1c2ccccc2c2nc3n(c(=O)c21)CCS3)Nc1ccccc1C(F)(F)F,15.1
22,COc1ccccc1CC(=O)N1CCN(c2ccc(F)cc2)CC1,-11.1
